# Screening data deposited in PubChem by National Center for Advancing Translational Sciences (NCATS).
# An excerpt weighted towards active compounds, which were near 19% of everything screened.
# HT1080 IDH1KD tx – qHTS for induction of synthetic lethality in tumor cells producing 2HG: qHTS for the HT-1080-IDH1KD cell line; Potency, µM (highest dose often 46.1 µM), for inactives: at the top dose activity, negative = toxicity, hits mostly cytotoxic; AID 686971, 2013; HT-1080 IDH1 knockdown viability, ATP luminescence, 48 h; hit rate 2% among 360,000;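 further: potency means the concentration at half of the fitted maximal effect; 0% = DMSO wells and -100% = cell-free medium wells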
#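 Assay cells: HT-1080 with IDH1 knockdown, 750 per well, RPMI/5% FBS. Exposure: 48 h at 37 °C following 2 h pre-incubation. Read: CellTiter-Glo luminescence; fitted concentration-response, curve class assigned.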
# DT40 TDP1 CPT – qHTS for Inhibitors of human tyrosyl-DNA phosphodiesterase 1 (TDP1): qHTS in cells in presence of CPT | chicken DT40 Tdp1-/-;hTDP1 cells + 20 nM CPT, ATP luminescence, 48 h | Potency, µM (top dose mostly 46.2 µM), for inactives: top-dose activity change, negative = growth inhibition, hits mostly inhibitors | hit rate 12% among 420,000 | AID 686979, 2013; further: potency means the concentration at half of the fitted maximal effect; nearly all actives have a fitted effect of over 55% in size
#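 Chicken DT40 Tdp1-/- cells stably complemented with human TDP1 were seeded at 400 cells/well in medium containing 20 nM camptothecin, exposed to pin-transferred compounds, and grown at 37 °C for at least 48 hr. Viability was read as ATP luminescence.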
# HT1080NT lethal – qHTS for induction of synthetic lethality in tumor cells producing 2HG: qHTS for the HT-1080-NT fibrosarcoma cell line; HT-1080-NT fibrosarcoma viability, CellTiter-Glo ATP luminescence, 48 h; Potency, µM (titrated, usually from 46.1 µM), for inactives: top-dose activity, negative = less viability, most hits filed as cytotoxic; hit rate 1.6% among 360,000; AID 686970, 2013;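 further: NT is the 2HG producing partner of a matched IDH1 knockdown line; potency means the concentration at half of the fitted maximal effect; 0% = DMSO-treated cells and -100% = media-only wells without cells; nearly all actives have a fitted effect of over 55% in size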
#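 Read-out is CellTiter-Glo luminescence after 10 minutes at room temperature, following 48 hours' compound treatment of HT-1080-NT cells (750 cells/well, RPMI, 5% FBS, 37 degrees C).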
# IL-1B inflam inh – qHTS for Inhibitors of Inflammasome Signaling: IL-1-beta AlphaLISA Primary Screen; THP-1 LPS/ATP IL-1B secretion, AlphaLISA, 16 h; stronger effect = lower value; hit rate 4.7% among 360,000; activity change, % at 57.5 µM; AID 743279, 2014; in the data active means activity change below about -50%; inconclusive means mostly about -30% to -49%
#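 THP-1 cells pretreated 1 hr with compounds (up to 57.5 uM final), then stimulated with LPS (250 ng/mL final) plus ATP (1.25 mM final); secreted IL-1B measured by AlphaLISA after 16 hr, decreased signal indicating inhibition.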
# TDP1 cell noCPT – qHTS for Inhibitors of human tyrosyl-DNA phosphodiesterase 1 (TDP1): qHTS in cells in absence of CPT | DT40 Tdp1-/- hTDP1 cells, no CPT, ATP luminescence, 48 h | Potency, µM (highest dose often 46.2 µM), inactives show at the highest dose activity change, negative = growth inhibition, hits mostly inhibitors | hit rate 15% among 420,000; further: potency means the concentration at half of the fitted maximal effect; nearly all actives have a fitted effect of over 55% in size
#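 Stably hTDP1-transfected Tdp1-null chicken DT40 cells were treated with library compounds minus camptothecin and grown for at least 48 hr at 37 °C, after which cellular ATP was quantified by luminescence.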
# ELG1 repair inh – qHTS screen for small molecules that inhibit ELG1-dependent DNA repair in human embryonic kidney (HEK293T) cells expressing luciferase-tagged ELG1; hit rate 2.3% among 330,000; Potency, µM (series often up to 46.1 µM), without a hit: at the top dose activity change, negative = inhibition, most hits filed as inhibitors; HEK293T ELG1-luciferase reporter, luminescence, 16 h; DNA damage induced by 5-fluorouridine; AID 504467, 2011; further: potency means the concentration at half of the fitted maximal effect; nearly all actives have a fitted effect of over 55% in size
#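 Step one: seed 2,000 cells per well. Step two: pin-transfer compound or DMSO alongside 5-fluorouridine. Step three: incubate 16 hr, 37 °C, 5% CO2. Step four: add ONE-Glo, wait 30 min, read luminescence.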
# Active calls of the source: *; i = inactive; ? = inconclusive; . = no result shown; ! = a repeat was not active; [ ] = remark or other dose. Unless noted, the call rests on the fitted dose curve; in most records, active means well fitted curve in the direction sought with a large enough effect; inconclusive means small, poorly fitted or top-dose-only effect, or another doubt; inactive means no such curve, though single readings can be large; an effect the other way counts as inactive or inconclusive. Unless noted, on the % scale 0 is the no-effect control and ±100 the full control effect.
SMILES,HT1080 IDH1KD tx,DT40 TDP1 CPT,HT1080NT lethal,IL-1B inflam inh,TDP1 cell noCPT,ELG1 repair inh
COc1cc2ccccc2cc1C(=O)Nc1cccc(-c2nc3cc(C)c(C)cc3o2)c1,.,?,.,.,15µM*,.
Cc1cc(C)c(NC(=O)CSc2nc(COc3ccccc3)nc3ccccc23)c(C)c1,?,23µM*,8%,-64*,18µM*,?
O=C(O)c1cccc(-n2cccc2/C=C2\NC(=O)N(Cc3ccc(F)cc3)C2=O)c1,-9%,?,-15%,0,?,-17%
CC(NC(=O)c1cc2c(=O)n(C)c3ccccc3c2n1C)c1ccc2c(c1)OCCO2 (stereo unspecified),8%,29µM*,14%,13,13µM*,.
CC1(C)[N+]([O-])=C2C(=[N+]([O-])C1(C)C)c1ccccc1/C2=N\O,6%,-19%,-1%,-6,-18%,-3%
CCOC(=O)[C@]12CCCC=C1N(Cc1ccccc1)C(=O)[C@H](CC(=O)NCc1cccs1)C2,-8%,-5%,-4%,-10,-26%,.
CN=C1SC(CC(=O)Nc2ccc(F)cc2F)C(=O)N1/N=C/c1ccc(OC(F)F)c(OC)c1 (stereo unspecified),-1%,?,-13%,-5,?,?
CCOc1ccccc1N1CCN(C(=S)NC(=O)C23CC4CC(CC(C4)C2)C3)CC1,-6%,18µM*,-6%,-9,16µM*,-16%
CC(=O)NC(=S)NNC(=O)COc1ccc(Br)cc1,-7%,-38%,?,-4,1%,?
CC(=O)c1c(C)[nH]c(C(=O)CSc2nc3ccccc3n2C)c1C,-5%,15µM*,0%,-11,9.2µM*,?
C[C@H](CO)N1C[C@H](C)[C@@H](CN(C)Cc2ccncc2)OCCCC[C@H](C)Oc2ccc(NC(=O)CCCN(C)C)cc2C1=O,0%,-10%,-2%,3,-5%,.
N#C/C(=C(/O)CN1CCCCC1)c1nc(-c2ccc(Cl)cc2)cs1,-7%[9.24 µM],-15%,0%,14,-8%,?
CC(C)(C)c1ccc(S(=O)(=O)N(CCCN2CCOCC2)Cc2cccs2)cc1,?,?,?,?,16µM*,?
Cc1ccc(NC(=O)C2CCN(c3cc(C)nc4c(-c5ccc(Cl)cc5)c(C)nn34)CC2)c(C)c1,.,4%,.,.,-1%,.
Cc1ccc(S(=O)(=O)Nc2ccc(-c3csc(-c4ccccc4)n3)cc2)cc1,-16%,?,-12%,-97*,?,3%
Cc1ccccc1-n1c(=O)/c(=C\c2ccco2)s/c1=C(/C#N)C(=O)Nc1ccccc1,3%,-20%,3%,43,-19%,4.6µM*
CCCc1nnc(SCC(=O)Nc2nnc(CC)s2)n1CC1CCCO1 (stereo unspecified),11%,10%,20%,1,-16%,-2%
CCCCOc1ccccc1C(=O)NNC(=S)NC(=O)c1ccccc1[N+](=O)[O-],?,26µM*,?,67,18µM*,4%
Nc1cccc(C#Cc2ccc3c(c2)C(=O)/C(=C/c2ccsc2)O3)c1,-20%,?,-11%,10,-19%,16%
NS(=O)(=O)c1ccc(NC(=O)c2cc(Cl)sc2Cl)cc1,-3%,-18%,-2%,?,7%,3%
COc1cc(C(C)=O)ccc1Oc1ncnc2c1cnn2-c1ccc(C)c(C)c1,7%,12µM*,0%,-13,15µM*,16%
COc1ccc(CCC(C)N2CCC(CO)(Cc3ccccc3)CC2)cc1 (stereo unspecified),-18%,?,-22%,-57*,?,13%
COc1ccccc1C(=O)Nc1ccnn1C1CCN(Cc2cnn(C)c2C)CC1,27%,-6%,11%,i,-8%,8%
N=C1C(c2nc3ccccc3c(=O)[nH]2)=C(O)CN1CCc1ccccc1,17%,2.6µM*,27%,-12,6.5µM*,-5%
O=C(Nc1ccc(Br)cc1)N1CCc2ccccc2C1,-3%,-23%,-5%,-83*,-11%,?
SMILES,HT1080 IDH1KD tx,DT40 TDP1 CPT,HT1080NT lethal,IL-1B inflam inh,TDP1 cell noCPT,ELG1 repair inh
COc1ccc(/C=C/c2cc(C(F)(F)F)on2)cc1,19%,-7%,20%,-13,1%,?
c1ccc(Cn2nnnc2C(c2cccnc2)N2CCN(c3ccccc3)CC2)cc1 (stereo unspecified),-1%[9.24 µM],21µM*,-25%,-2,23µM*,?
Cc1ccc(S(=O)(=O)NN=Cc2ccco2)cc1,10%,3%,11%,-13,-4%,.
COc1ccc(-c2[nH]c(-c3ccccc3)nc2SCC(=O)NC2CCCC2)cc1,-23%,23µM*,-1%,?,21µM*,?
COc1ccc(/C=N\NS(=O)(=O)c2ccc(C)cc2)cc1COc1ccccc1[N+](=O)[O-],-8%,?,-14%,-20,?,16µM*
CCOC(=O)C(=O)N(C)c1c(CC)nc2c(OCc3ccccc3OC)cccn12,6%,-14%,24%,25,?,.
CC(C)CSc1nnc(CNC(=O)c2ccccn2)n1C,.,4%,.,.,-7%,.
COc1ccc(/C=C2\CCc3ccccc3C2=O)cc1O,4.1µM*,0.52µM*,2.3µM*,10,0.82µM*,?
O=C(O)c1ccccc1C(=O)c1ccc2c(c1)N(Cc1ccc(Cl)c(Cl)c1)C(=O)CO2,-23%,-24%,-29%,-53*,?,?
CC(C)(C)c1ccc(S(=O)(=O)NCCN2CCOCC2)cc1,2%,-21%,3%,0,-24%,.
COc1ccc(CNC(=O)c2ccc(CS(=O)(=O)c3ccc(Br)cc3)o2)cc1,5%,23µM*,0%,-22,23µM*!,-8%
COc1ccc2c(c1)C(=O)C(=O)N2CC1COc2ccccc2O1 (stereo unspecified),-27%,1µM*,?,-11,0.58µM*,0%
COC(=O)c1c(-c2ccc(S(C)(=O)=O)cc2)sc2ccc(OC)cc12,-25%,?,-6%,-15,13µM*,?
COc1ccc(CCNC(=O)CSc2ncc3c(n2)-c2cc(Cl)ccc2N(Cc2ccccc2)S3(=O)=O)cc1OC,.,-23%,.,.,-11%,.
COc1cccc2sc3cc(NCCCN4CCOCC4)ccc3c(=O)c12,9%,?,3%,-60*,?,13%
Cc1ccc(C23CC4CC(CC(CC(=O)NC(C)(C)CO)(C4)C2)C3)cc1,-12%,26µM*,-16%,34,15µM*,?
COc1ccccc1NC(=O)C1CCC(CNS(=O)(=O)c2ccc3c(c2)CC(C)N3C(C)=O)CC1 (stereo unspecified),.,10µM*,.,.,10µM*,.
COc1c2c(cc3oc(=O)c4c5ccc(O)cc5oc4c13)OC(C)(C)CC2,-3%,16µM*,0%,-15,16µM*,.
